This note sets out measurements from PubChem BioAssay (NCI).

What all share (assay): NCI-60 one-dose screen, 48 h (100 = growth as untreated, 0 = no growth, -100 = all killed)
Common to all, as to conditions: 10 µM unless noted

The test system of assay [1] is HCT-15 colon.
Assay [2] concerns HT29 colon.
The subject of assay [3] is SNB-75 CNS.
The subject of assay [4] is SNB-19 CNS.
The test system of assay [5] is U251 CNS.
Assay [6] concerns PC-3 prostate.
Assay [7] has as its system SK-MEL-5 melanoma.
For assay [8], the system named is UACC-62 melanoma.
Assay [9] relates to LOX IMVI melanoma.
Assay [10] has as its system SK-MEL-28 melanoma.

Compounds without any hit were thinned out: in the full panel of roughly 83,000, 20% have a hit.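 A percent growth of 40 corresponds to 60% growth inhibition; 0 means no net growth; -100 means all cells died. Active threshold: below 10.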 Unmarked numbers belong to inactive results. Activity calls are given as the source filed them.

Regarding `CC[C@H](C)[C@H](NC(=O)N[C@@H](C)c1ccccc1)C(=O)N(C)[C@H](C[C@@H](OC(C)=O)c1nc(C(=O)N[C@@H](Cc2ccccc2)C[C@H](C)C(=O)OC)cs1)C(C)C`, the growth in [1] was 12.3%; in [2] it was -24.4% (active); in assay [3], -0.0971% (active); in assay [4], 56.7%; in assay [5], 13.1%; in assay [6] it was 22.6%. Moreover, the growth is -33.7% (active) in assay [7], 11.4% in assay [8], 18% in assay [9] and 44.6% in [10].
On to `CC(=O)OC1C(OC/C2=C/C3[C@@H](C(C)C)CC=C(C)[C@@H]3CC(OC(=O)/C=C/c3cn(C)cn3)[C@]3(C)C=C[C@@]2(O)O3)OCC(O)C1O` (stereo not given in full), for which the growth in assay [1] is 36.2%; in assay [2] it was 8.89% (active); in assay [3], -28.6% (active); in [4], 37%; in assay [5], 18.2%; in assay [6], 26.5%. Moreover, the growth was 7.53% (active) in assay [7], 26.5% in assay [8], 35.2% in assay [9] and 45.7% in assay [10].
As to `CC(=O)C(c1c(O)c2ccccc2oc1=O)c1cc(=O)oc2c1ccc1ccccc12` (stereo not given), the growth in [1] is 101%; in [2] it was 109%; in assay [3] it was 67.8%; in assay [4], 90.7%; in assay [5], 91.5%; in [6] it was 85.7%. Moreover, the growth in assay [7] was 96.5%; in assay [8] it was 91.1%; in assay [9] it was 96.6%; in assay [10], 110%.
Regarding `O=C(Nc1ccc(O)cc1)C(Cl)(Cl)Cl`, the growth was 98.7% in assay [1]; 105% in assay [2]; 98.5% in assay [3]; 102% in assay [4]; 95% in assay [5]; 101% in assay [6]. Besides, the growth in assay [7] was 100%; in [8], 93.8%; in [9], 106%; in assay [10], 107%.
Regarding `O=c1[nH]c2ccc([N+](=O)[O-])cc2c(=O)o1`, the growth in assay [1] is 99%; in assay [2] it was 113%; in assay [3], 113%; in [4], 102%; in assay [5], 106%; in assay [6], 92.8%. In addition, the growth in assay [7] was 95.3%; in assay [8], 100%; in assay [9], 99.9%; in assay [10], 105%.
As for `CCn1nccc1NC(=O)C(=O)c1cn(Cc2ccc(F)cc2)c2cccc(OC)c12`, the growth in assay [1] was 91.8%; in assay [2], 112%; in [3], 91%; in [4], 90.9%; in assay [5] it was 92.1%; in [6], 90.6%. Besides, the growth in assay [7] is 87.3%; in [8], 78.4%; in assay [9], 84.2%; in [10], 107%.
For the compound `COC(=O)[C@@H](C)C[C@H](Cc1ccc2ccccc2c1)NC(=O)c1csc([C@@H](C[C@H](C(C)C)N(C)C(=O)[C@@H](NC(=O)[C@H]2CCCCN2C)C(C)C)OC(C)=O)n1`, the growth was 70.3% in assay [1]; 1.71% (active) in [2]; 42.8% in assay [3]; 51.8% in [4]; 22.1% in assay [5]; 47.3% in assay [6]. The growth in [7] was -21% (active); in assay [8], 49.3%; in assay [9], 28.3%; in [10] it was 68.6%.
As to `O=C1CNC(c2ccccc2)c2cc(Cl)ccc2N1` (stereo not given), the growth in assay [1] is 105%; in assay [2], 80.4%; in [3] it was 85.6%; in assay [4], 96.6%; in assay [5] it was 105%; in assay [6], 99.3%. Besides, the growth is 101% in assay [7], 93.4% in assay [8], 96.3% in assay [9] and 116% in assay [10].
As to `COc1cc(C=Nc2cccc(C(=O)O)c2)ccc1N(CCCl)CCCl`, the growth in [1] is 97.8%; in assay [2] it was 98.1%; in assay [3], 101%; in [4] it was 102%; in [5], 100%; in assay [6], 101%. Also, the growth in assay [7] is 98.7%; in [8] it was 96.7%; in assay [9], 101%; in assay [10], 103%.
On to `Cn1cc(C=O)c2nccnc21`, for which the growth in [1] was 114%; in assay [2], 93%; in [3], 78.5%; in [4] it was 110%; in [5], 97.1%; in [6], 107%. Moreover, the growth was 104% in assay [7], 102% in [8], 94.5% in assay [9] and 94% in [10].
Regarding `CO[C@H]1CC[C@@]2(C)C(=CC[C@@H]3[C@@H]2CC[C@]2(C)C(=O)C(=O)C[C@@H]32)C1`, the growth is 103% in assay [1]; 106% in assay [2]; 103% in [3]; 94.8% in [4]; 104% in [5]; 84.2% in assay [6]. The growth was 99% in assay [7], 92.5% in assay [8], 92.5% in assay [9] and 117% in assay [10].
Regarding `ClCCN(CCCl)c1ccc(/C=N\N=C\c2ccc(N(CCCl)CCCl)cc2)cc1`, the growth in assay [1] is 37.3%; in [2], 39.3%; in [3], 72.1%; in [4] it was 69.2%; in assay [5] it was 47.4%; in [6], 34.3%. Further, the growth in [7] is 49.7%; in assay [8], 24.5%; in assay [9], 10.7%; in [10] it was 61.3%.
`CCOP1(=O)CC(C)=C(Cl)C(P(=O)(OCC)OCC)C1` (stereo not given): the growth was 101% in assay [1]; 96.2% in [2]; 78.7% in [3]; 89.9% in assay [4]; 101% in [5]; 92.6% in assay [6]. Further, the growth in [7] is 101%; in [8] it was 92.3%; in assay [9], 92.6%; in assay [10], 87.3%.
Regarding `CCCCOc1ccc(C(N)Cc2ccccc2)cc1` (stereo not given), the growth in assay [1] is 84.9%; in assay [2], 75.4%; in assay [3], 71.2%; in assay [4], 97%; in assay [5], 88.1%; in [6], 79.5%. For the same compound, the growth was 92.8% in assay [7], 105% in assay [8], 80% in [9] and 105% in assay [10].
For `CC12CCC3C(CCC4Cc5[nH]c6ccccc6c5CC43C)C1CCC2O` (stereo not given), the growth in assay [1] was 33.2%; in assay [2], 10.7%; in assay [3], 31.7%; in assay [4] it was 28%; in [5], 20.1%; in assay [6], 34.5%. Moreover, the growth in assay [7] was 2.53% (active); in assay [8], 31.8%; in [9] it was 13.4%; in [10] it was 54.8%.
As for `CNC(=O)Oc1ccc2c(c1)OCO2`, the growth in assay [1] was 101%; in assay [2], 104%; in assay [3], 98.6%; in assay [4], 98.9%; in assay [5] it was 99%; in assay [6], 102%. The growth is 101% in [7], 99.4% in assay [8], 103% in assay [9] and 108% in assay [10].
`CN1CC(CNC(=O)OCc2ccccc2)CC2c3cccc4c3c(cn4C)CC21` (stereo not given): the growth in assay [1] is 8.29% (active); in assay [2], 5.34% (active); in [3], 20.6%; in [4] it was 57.8%; in [5], 13.6%; in assay [6] it was 40%. Also, the growth in assay [7] was -97.8% (active); in assay [8], 5.67% (active); in [9], -37.4% (active); in assay [10], -41.1% (active).
In the case of `Clc1ccc(CSC(Cn2ccnc2)c2ccc(Cl)cc2Cl)cc1` (stereo not given), the growth in assay [1] was 29%; in [2], 30.5%; in [3], 57.9%; in assay [4] it was 47.3%; in assay [5], 27.8%; in assay [6], 15%. Besides, the growth in assay [7] is -9.89% (active); in assay [8], 29.5%; in assay [9], 18%; in assay [10], 62.3%.
On to `CC(=O)O[C@H](C[C@H](C(C)C)N(C)C(=O)[C@@H](NC(=O)[C@H]1CCCCN1C)C(C)C)c1nc(C(=O)N[C@@H](Cc2ccccc2)C[C@H](C)C(=O)O)c(CCOCc2ccccc2)s1`, for which the growth in assay [1] is 6.72% (active); in assay [2], -4.51% (active); in [3] it was 0.84% (active); in assay [4], 16%; in assay [5] it was 11.5%; in [6], 21.9%. Further, the growth was -40.5% (active) in assay [7], 27.1% in assay [8], 11.8% in [9] and 42% in [10].
As to `O=[N+]([O-])c1ccc([Se]C2CCCCC2Cl)c([N+](=O)[O-])c1` (stereo not given), the growth in [1] was 88.3%; in [2], 60.7%; in assay [3], -39.9% (active); in assay [4], 56.2%; in assay [5], 20.4%; in assay [6] it was 58.9%. In addition, the growth in assay [7] was 68.6%; in assay [8] it was 72.2%; in assay [9] it was -55.2% (active); in assay [10], 72.6%.
In the case of `CC12CC(=O)C3(SC#N)C(CCC4=CC(=O)CCC43C)C1CCC2=O` (stereo not given), the growth in assay [1] was 34.5%; in [2], 64.2%; in assay [3], 93.6%; in [4], 96%; in [5], 101%; in assay [6], 104%. In addition, the growth was 101% in assay [7], 89.3% in assay [8], 80.8% in assay [9] and 94.7% in [10].
Regarding `O=[N+]([O-])c1cc(I)cc([N+](=O)[O-])c1`, the growth in [1] is 90.2%; in assay [2] it was 109%; in [3], 93.2%; in assay [4] it was 113%; in assay [5] it was 107%; in assay [6], 92.5%. In addition, the growth in [7] is 95.2%; in [8], 103%; in assay [9], 91.8%; in assay [10] it was 116%.
Regarding `CC1(C)N=C(N)N=C(N)N1c1ccc(CCCCc2ccc(Cl)c(S(=O)(=O)F)c2)c(Cl)c1`, the growth in assay [1] was 37.3%; in assay [2], 16.3%; in assay [3], 35.1%; in assay [4] it was 31.6%; in assay [5], 28.8%; in [6], 15.1%. For the same compound, the growth in assay [7] is 10.6%; in assay [8], 16.2%; in [9], 13.6%; in [10], 58.2%.
As for `C#Cc1ccc2c(c1)C(c1ccccc1F)=NCC(=O)N2C`, the growth in [1] was 28%; in [2], 15.7%; in assay [3], 51.7%; in assay [4], 49%; in [5] it was 39.7%; in assay [6], 55.8%. Also, the growth in assay [7] was 29.9%; in assay [8], 31.3%; in [9], 47.5%; in [10] it was 63.8%.
As to `[Cl][Hg][n]1c(-c2ccco2)nc2ccccc21`, the growth is 92% in [1]; 104% in assay [2]; 91.7% in assay [3]; 93.1% in [4]; 91.5% in assay [5]; 98.5% in [6]. In addition, the growth in assay [7] is 97%; in assay [8] it was 95.8%; in assay [9], 15.4%; in [10] it was 108%.
